The values that follow come from PubChem BioAssay (NCI).

Several values for one entry are separate records, joined by “and”; a condition that tells them apart may be missing. Identical values can stand only once. This is part of a sample that, as a whole, favours compounds with a hit. Of some 83,000 tested, about 20% had one in any assay.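 The test compound was applied at a single concentration to cells in 96-well plates for 48 hours, and percent growth was recorded.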 A number with no mark means an inactive call. Activity calls are given as the source filed them. Rule for the calls: active = growth percent below 10; inactive = the rest.

The experiment relates to MDA-MB-468 breast. Put plainly: NCI-60 one-dose screen, 48 h (100 = growth as untreated, 0 = no growth, -100 = all killed). The note with it: 10 µM unless noted.
As to `C[C@]12CCC(=O)C[C@H]1CC[C@@H]1[C@@H]2CC[C@@]2(C)[C@H]1CC[C@]2(O)C(=O)CO`, the growth is 99.8%.
As for `NC(=O)c1c(OCc2c(F)cc(Br)cc2F)nsc1NC(=O)NCCCCN1CCCC1`, the figure is -57.8% (active).
As for `Cc1noc(C)c1CSc1nc2ccccc2n1-c1ccccc1`, the figure is 108%; as for `c1ccc(CNCCN(CCNCc2ccccn2)Cc2ccc3ccccc3c2)nc1`, -10% (active).
As for `COc1ccc(C/C(C)=C(/c2ccc(OCCN3CCCCC3)cc2)c2ccc(OC(=O)NCc3ccccc3)cc2)cc1`, the figure is -82.7% (active); as for `N#Cc1ccc(NC(=O)Nc2ccc(Cc3ccc(NC(=O)Nc4ccc(C#N)cc4)cc3)cc2)cc1`, -7.75% (active); as for `CCn1cc(C(=O)NN=C2CCCC2)c(=O)c2ccc(C)nc21`, 91.8%.
Take `COc1cc2cc(Oc3ccc(NC(=O)c4cc(C(F)(F)F)cc(C(F)(F)F)c4)cc3)c(C)nc2cc1OC`: the growth was 22.8%.
With `CCCCc1n(Cc2ccc3ccccc3c2)cc[n+]1Cc1ccc2ccccc2c1`, the growth is -55.2% (active).
In the case of `Oc1c(I)cc(I)cc1CN(Cc1ccccn1)Cc1ccccn1`, the growth was 8.74% (active).
Take `CCN1CCN(CCNc2nccc(-c3c(-c4cccc(OC)c4)nc4occn34)n2)S1(=O)=O`: the growth is 100%.
As to `NC1CCC(C(=O)O)CC1` (stereo not given), the growth is 99.8% and 107%.
As for `CCC(C(=O)[C@@H](C)[C@@H](O)[C@H](C)[C@@H]1O[C@@H]([C@@H](CC)C(=O)ONC(=O)c2ccccc2)CC[C@@H]1C)[C@H]1O[C@]2(C=CC(=O)[C@]3(CC[C@@](C)([C@H]4CC[C@](O)(CC)[C@H](C)O4)O3)O2)[C@H](C)C[C@@H]1C` (stereo not given in full), the figure is -33.2% (active); as for `O=C(/C=C/c1ccc(Cl)cc1)c1cccc(OCCCOc2cccc(C(=O)/C=C/c3ccc(Cl)cc3)c2)c1`, 92.9%.
`C=C1C(=O)O[C@H]2[C@H]1CC/C(COC(=O)CCCCCC(=O)OC/C1=C/CC[C@@]3(C)O[C@H]3[C@H]3OC(=O)C(=C)[C@@H]3CC1)=C\CC[C@@]1(C)O[C@@H]21`: the growth was -33.4% (active).
Consider `Cc1ccc(S(=O)(=O)c2nc(-c3ccccc3)oc2S(C)(=O)=O)cc1`, for which the growth is -59.3% (active).
For `CCOC(=S)SCc1ccc(Cl)cc1` the value was 106%; for `Cc1cc(C(N)=O)cc(C)c1C(=O)OCCCl`, 115%; for `CCCCN(CCCC)CC(O)CN(CC)CC` (stereo not given), 101%.
As for `COc1ccc(/C=C2\CN(Cc3cn(CCCNc4ccnc5cc(Cl)ccc45)nn3)C/C(=C\c3ccc(OC)cc3)C2=O)cc1`, the figure is 57.5%.
For `O=C(c1ccccc1)c1ccc(N2C(=O)C3C4c5ccccc5C(/C=C/C(=O)c5ccccn5)(c5ccccc54)C3C2=O)cc1` (stereo not given) the value was 21.9%; for `Cc1[nH]n(-c2ccccc2)c(=O)c1C=NC(=S)C(N)=S`, 95.9%.
For `COc1cc(CCc2cc(NC(=O)c3ccc(N4C[C@@H](C)N[C@@H](C)C4)cc3)n[nH]2)cc(OC)c1`, the growth was 71.3%.
For `O=c1oc2ccc(Br)cc2c(=O)n1-c1ccc(Br)cc1F` the value was -11.7% (active); for `CN(C)CCCOc1ccc2c(c1)CN(C(=O)c1cc(C(=O)N3Cc4cccc(F)c4C3)ccc1O)C2`, 106%.
As for `CC1NC(=S)NC(=O)/C1=C/c1cc(=O)oc2c1ccc1ccccc12` (stereo not given), the figure is 103%; as for `CCCCC(=O)Nc1c(C(=O)Nc2ccccc2)sc2nc3c(cc12)C(OC(=O)CCCC)CCC3` (stereo not given), 56.2%.
As to `COc1cccc(-c2nn(C(C)(C)C)cc2-c2ccnc(NCCCNS(=O)(=O)c3ccc(C)cc3)c2)c1`, the growth was 104%.
Consider `CC(=O)NNC(=S)/N=C\C(C(=O)c1ccccc1)=C(/O)c1ccccc1`, for which the growth is 114%.
For `COc1ccc(Nc2nc(-c3cc(O)c(C)c(C)c3O)cs2)cc1` the value was -6.65% (active); for `C=CCn1c(SCC(=O)Nc2cccc(C(=O)/C=C/c3ccccc3Cl)c2)nc2ccccc2c1=O`, 98.1%; for `C=CC(=O)Nc1cccc(C)c1Nc1cc(-c2cccnc2Cc2c(C)c(OC)cc(OC)c2C)ncn1`, 19.5%.
For `NC(CSC(c1ccccc1)(c1ccccc1)c1ccccc1)C(=O)O` (stereo not given) the value was 32.7%; for `COc1ccc(C(=O)/C=C/c2cc(C(=O)c3cc(OC)c(OC)c(OC)c3)ccc2OC)cc1`, 47.2%.
For `C=C(C)[C@@H]1CC[C@]2(C(=O)NCCNCCNC(=O)OC(C)(C)C)CC[C@]3(C)[C@H](CC[C@@H]4[C@@]5(C)CCC(=O)C(C)(C)[C@@H]5CC[C@]43C)[C@@H]12` the value was 53.5% [100 µM]; for `O=C(/C=C/c1cc2ccccc2[nH]c1=O)/C=C/c1cc2ccccc2[nH]c1=O`, -31.7% (active); for `Cn1c([N+](=O)[O-])cnc1/C=C1\Oc2ccc(Cl)cc2C1=O`, 7.19% (active).
In the case of `C=C(C[C@@](O)(C(=O)Oc1ccccc1)C(=O)C1CCCCC1)c1ccccc1`, the growth was 85.3%.
As for `CS(=O)(=O)c1c(Nc2ccccc2)n[nH]c1N`, the figure is 110%; as for `CCN1C(=O)N(CC)C2C1NN=c1s/c(=C\c3ccco3)c(=O)n12` (stereo not given), 13.8%.
